Here are results for nine molecules from PubChem BioAssay (Tox21).

Molecules are shown by their SMILES. Where “and” joins values, the source holds several entries; their conditions need not be identical. Identical values can stand only once. Records with an inconclusive call do not appear. Calls of active or inactive are those of the source. Unless noted, calls follow the shape of the full dose curve.

The target of assay [1] is Gonadotropin-releasing hormone receptor (Homo sapiens) (UniProt P30968). The assay can be described thus: Human gonadotropin-releasing hormone receptor (GnRHR) small molecule agonists, calcium flux assay in GnRHR-HEK293 cells (AID 1920063). Also: nearly all actives have a fitted effect of over 35% in size. The procedure, abridged:
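Tox21-format agonist screen using human GnRHR-expressing HEK293 cells and a fluorescent calcium dye; kinetic 3-min fluorescence reading after compound addition, 15-point concentration series run in triplicate.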
Background: A change in cytosolic calcium serves as a functional read-out for many receptors and channels.

The target of assay [2] is KiSS-1 receptor (Homo sapiens) (UniProt Q969F8). The assay can be described thus: Human kisspeptin (KISS1R) small molecule agonists, calcium flux assay in KISS1R-HEK293 cells (AID 1920064; active = well fitted activation curve with a large enough effect in the repeat runs). The procedure, abridged:
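Intracellular calcium mobilization in KISS1R-HEK293 cells was recorded by fluorescence (Ex/Em 480/540) for 3 min following compound addition to cells pre-loaded 1 h with calcium dye.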

Assay [3] is described as follows: G protein-coupled receptor (GPCR) small molecule agonists, calcium flux assay: HEK293 wild type cell line counter screen (AID 1920065). In a few lines: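 In this agonist-mode screen, ATP is the positive control and DMSO the vehicle. Cells grow 18 h before a 1 h dye incubation at 37 C; signal is taken at Ex/Em 480/540 over 3 min.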
Assay [4] can be described thus: p53 small molecule agonists, cell-based qHTS assay with rat liver microsomes (AID 1963578). In a few lines: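 Each plate received p53RE-bla cells, then compound, then rat liver microsomes and NADPH (both 0.5 mg/mL final). Plates were held 16 h at 37 C, and beta-lactamase activity was detected with LiveBLAzer over 2 h.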
For orientation: qHTS replaces the single test concentration by a dilution series.

Assay [5] can be described thus: p53 small molecule agonists, cell-based qHTS assay with human liver microsomes: qHTS cell viability counter screen (AID 1963579). Also: nearly all actives have a fitted effect of over 45% in size. In a few lines: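 Tox21 library compounds, delivered from DMSO stocks, were tested on p53RE-bla cells together with 0.5 mg/mL human liver microsomes and 0.5 mg/mL NADPH (final) over 16 h at 37 C; CellTiter-Glo luminescence served as the cytotoxicity measure.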

Assay [6] is described as follows: p53 small molecule agonists, cell-based qHTS assay with rat liver microsomes: qHTS cell viability counter screen (AID 1963580). Also: nearly all actives have a fitted effect of over 45% in size. Also: potency is read from the fitted curve at half-maximal effect. In a few lines:
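p53RE-bla HCT-116 cells were exposed 16 h at 37 C to compounds with rat liver microsomes (0.5 mg/mL) and NADPH (0.5 mg/mL). Viability was measured in the same wells as ATP content by CellTiter-Glo luminescence.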

Assay [7] in a line: p53 small molecule agonists, cell-based qHTS assay: qHTS cell viability counter screen (AID 1963581). Also: nearly all actives have a fitted effect of over 45% in size. In a few lines:
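Compounds are pinned onto HCT-116 p53RE-bla cells and left 16 h at 37 C. Following the reporter FRET read, ATP is quantified by CellTiter-Glo luminescence after 30 min at room temperature.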

Assay [8] in a line: p53 small molecule agonists, cell-based qHTS assay (AID 1963582; active = well fitted activation curve with a large enough effect in the signal ratio in the repeat runs, not every such curve was filed as active; the % refers to the signal ratio; also: potency is read from the fitted curve at half-maximal effect). The procedure, abridged:
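Agonist activity was scored from beta-lactamase FRET fluorescence in p53RE-bla cells treated 16 h at 37 C with compounds in DMSO, substrate incubation being 2 h at room temperature.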

The target of assay [9] is Beta-2 adrenergic receptor (Homo sapiens) (UniProt P07550). The assay can be described thus: Adrenergic beta2 receptor (ADRB2) small molecule antagonists, cell-based qHTS assay (AID 1963592). Also: series mostly up to about 92 µM; nearly all actives have a fitted effect of over 50% in size. In a few lines:
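Cells (CHO, stable ADRB2 overexpression) incubated 18-20hr at 37C; compounds added from DMSO; agonist mix (1nM isoproterenol, 100uM IBMX, 25uM Ro-20-1724) added; 0.5hr RT; d2-cAMP and anti-cAMP-cryptate added; 1hr RT; 665/615 nm read.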

For assay [10] the target is unchanged. Nature of the assay: Adrenergic beta2 receptor (ADRB2) small molecule agonists, cell-based qHTS assay (AID 1963593).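 Also: CHO cells stably overexpressing human ADRB2.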 In a few lines: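 CHO cells stably over-expressing ADRB2 were plated overnight at 37C, then dosed with compounds plus a stimulation mix containing 100uM IBMX and 25uM Ro-20-1724 for 0.5hr at room temperature. cAMP was measured by HTRF competition, 1hr.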

Assay [11] addresses D(2) dopamine receptor (Homo sapiens) (UniProt P14416). The assay can be described thus: Dopamine D2 receptor (DRD2) small molecule antagonists, cell-based qHTS assay (AID 1963595; active = well fitted inhibition curve with a large enough effect in the signal ratio in the repeat runs, with a control signal flat; the % refers to the signal ratio). In a few lines:
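Readout: HTRF cAMP, cAMP-d2 competing with cellular cAMP for anti-cAMP cryptate, read after 1 h. Cells: DRD2-HEK293. Conditions: 0.1 mM Ro20-1724, 12 nM quinpirole, 200 nM NKH477, 30 min RT.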

Assay [12] has as its target 5-hydroxytryptamine receptor 2A (Homo sapiens) (UniProt P28223). Nature of the assay: 5-hydroxytryptamine receptor 2A (HTR2A) small molecule agonists, cell-based qHTS assay (AID 1963587). Also: nearly all actives have a fitted effect of over 30% in size. The procedure, abridged: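 CHO cells stably expressing human HTR2A, plated 18 h, loaded with calcium dye 1 h at 37 C. Agonist mode: compounds added and intracellular calcium fluorescence recorded kinetically for 2 min at 1 sec intervals.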

The target in assay [13] is Muscarinic acetylcholine receptor M1 (Homo sapiens) (UniProt P11229). The assay can be described thus: Cholinergic receptor muscarinic 1 (CHRM1) small molecule antagonists, cell-based qHTS assay (AID 1963588). Also: nearly all actives have a fitted effect of over 40% in size. Also: potency is read from the fitted curve at half-maximal effect. The procedure, abridged: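 CHRM1-CHO calcium-flux assay, antagonist mode. Cells were seeded 18 h, dye-loaded 1 h at 37 C and given compound for 5 min at RT, then acetylcholine was added at 50nM. FDSS fluorescence was read 3 min; 15 concentrations, three runs.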
Sequence of Muscarinic acetylcholine receptor M1 (Homo sapiens) (P11229 whole entry, looked up): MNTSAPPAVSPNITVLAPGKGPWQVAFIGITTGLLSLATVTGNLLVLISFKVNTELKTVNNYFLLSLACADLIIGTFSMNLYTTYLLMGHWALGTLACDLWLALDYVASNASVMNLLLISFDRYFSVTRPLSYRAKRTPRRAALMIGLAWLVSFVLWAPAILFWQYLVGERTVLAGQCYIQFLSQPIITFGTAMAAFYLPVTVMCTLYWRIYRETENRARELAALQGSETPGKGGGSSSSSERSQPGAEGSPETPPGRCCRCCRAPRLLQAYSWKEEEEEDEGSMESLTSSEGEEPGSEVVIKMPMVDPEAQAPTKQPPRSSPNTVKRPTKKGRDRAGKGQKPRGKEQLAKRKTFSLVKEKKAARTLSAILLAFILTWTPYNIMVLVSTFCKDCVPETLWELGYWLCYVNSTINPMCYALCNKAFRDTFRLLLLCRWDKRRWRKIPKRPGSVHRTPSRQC

Assay [14] has the same target. The assay can be described thus: Cholinergic receptor muscarinic 1 (CHRM1) small molecule agonists, cell-based qHTS assay (AID 1963589). Also: nearly all actives have a fitted effect of over 35% in size. In a few lines:
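Stable CHRM1-CHO cells (human receptor) were incubated 18 h, dye-loaded for 1 h at 37 C and exposed to test compounds for agonist activity, with calcium-dependent fluorescence followed kinetically.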

Assay [15] can be described thus: cAMP Responsive Elements (CRE) small molecule agonists, cell-based qHTS assay (AID 1963590). In a few lines: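 FRET-based beta-lactamase readout (LiveBLAzer B/G, 2 h RT) quantified CRE activation in HEK 293T CRE-bla cells after 3 h treatment with DMSO-dissolved compounds.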
Assay [16] is described as follows: cAMP Responsive Elements (CRE) small molecule antagonists, cell-based qHTS assay (AID 1963591; active = well fitted inhibition curve with a large enough effect in the signal ratio in the repeat runs, not every such curve was filed as active; the % refers to the signal ratio). In a few lines: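 qHTS in CRE-bla HEK 293T cells: compound in DMSO, then 0.25 uM NKH477 (final), 3 h at 37 °C/5% CO2; beta-lactamase FRET read-out after 2 h substrate incubation.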
The target in assay [17] is D(2) dopamine receptor (Homo sapiens) (UniProt P14416). Nature of the assay: Dopamine D2 receptor (DRD2) small molecule agonists, cell-based qHTS assay (AID 1963594). Also: nearly all actives have a fitted effect of over 35% in size. In a few lines: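 HEK293 cells stably expressing human DRD2, pre-treated with PDE inhibitor Ro20-1724 (0.1 mM final) and compound 10 min at room temperature, then stimulated with NKH477 (200nM […]) for 30 min. cAMP read by HTRF (665/620 nm).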
Sequence of D(2) dopamine receptor (Homo sapiens) (P14416 whole entry, looked up): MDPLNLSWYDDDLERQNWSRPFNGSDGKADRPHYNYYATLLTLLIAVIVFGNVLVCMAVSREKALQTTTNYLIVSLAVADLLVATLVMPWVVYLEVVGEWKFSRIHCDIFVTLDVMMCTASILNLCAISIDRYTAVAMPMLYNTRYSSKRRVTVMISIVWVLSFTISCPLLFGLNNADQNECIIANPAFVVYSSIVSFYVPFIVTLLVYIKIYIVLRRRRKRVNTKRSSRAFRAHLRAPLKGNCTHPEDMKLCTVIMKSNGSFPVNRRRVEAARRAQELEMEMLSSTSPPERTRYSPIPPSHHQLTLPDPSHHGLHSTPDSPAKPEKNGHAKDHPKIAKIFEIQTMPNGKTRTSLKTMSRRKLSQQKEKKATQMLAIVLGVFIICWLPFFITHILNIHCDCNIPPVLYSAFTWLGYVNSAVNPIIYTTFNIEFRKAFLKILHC

For assay [18], the target named is 5-hydroxytryptamine receptor 2A (Homo sapiens) (UniProt P28223). The assay can be described thus: 5-hydroxytryptamine receptor 2A (HTR2A) small molecule antagonists, cell-based qHTS assay (AID 1963586). Also: nearly all actives have a fitted effect of over 45% in size. In a few lines:
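Antagonist-mode intracellular calcium assay: DOI (4 nM) added after 5 min compound pre-incubation at room temperature to dye-loaded HTR2A-CHO cells. Fluorescence followed for 3 min, sampled every second.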

The nature of assay [19]: p53 small molecule agonists, cell-based qHTS assay with human liver microsomes (AID 1963577).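 Also: p53 response element beta-lactamase reporter cells with liver microsomes plus NADPH.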 The procedure, abridged:
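Metabolically competent format: test substances, human liver microsomes and NADPH (both 0.5 mg/mL final) incubated with p53RE-bla cells 16 h at 37 C. Beta-lactamase reporter signal then quantified by fluorescence.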

Sequence of 5-hydroxytryptamine receptor 2A (Homo sapiens) (P28223 whole entry, looked up): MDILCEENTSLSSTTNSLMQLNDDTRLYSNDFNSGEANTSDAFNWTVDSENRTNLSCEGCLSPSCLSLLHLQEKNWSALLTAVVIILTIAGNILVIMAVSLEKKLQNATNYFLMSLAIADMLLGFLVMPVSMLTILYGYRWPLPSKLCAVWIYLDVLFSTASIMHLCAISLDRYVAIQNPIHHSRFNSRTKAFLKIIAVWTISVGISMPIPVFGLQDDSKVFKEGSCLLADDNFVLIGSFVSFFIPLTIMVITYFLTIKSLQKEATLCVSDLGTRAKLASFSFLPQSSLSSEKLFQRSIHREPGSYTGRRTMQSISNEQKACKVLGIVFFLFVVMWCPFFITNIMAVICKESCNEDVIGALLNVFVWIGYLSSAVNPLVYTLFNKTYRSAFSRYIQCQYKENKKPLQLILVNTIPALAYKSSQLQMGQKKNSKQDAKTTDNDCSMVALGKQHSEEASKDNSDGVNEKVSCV
Sequence of Gonadotropin-releasing hormone receptor (Homo sapiens) (P30968 whole entry, looked up): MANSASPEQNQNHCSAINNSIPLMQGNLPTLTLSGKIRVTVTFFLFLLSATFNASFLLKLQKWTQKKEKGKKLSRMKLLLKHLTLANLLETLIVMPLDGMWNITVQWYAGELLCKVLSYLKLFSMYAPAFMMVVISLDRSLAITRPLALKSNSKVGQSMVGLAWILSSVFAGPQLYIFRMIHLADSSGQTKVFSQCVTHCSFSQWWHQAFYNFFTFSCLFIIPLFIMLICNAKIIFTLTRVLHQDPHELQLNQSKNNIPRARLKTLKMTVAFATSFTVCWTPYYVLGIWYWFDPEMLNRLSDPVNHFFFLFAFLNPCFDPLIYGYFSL
Sequence of Beta-2 adrenergic receptor (Homo sapiens) (P07550 whole entry, looked up): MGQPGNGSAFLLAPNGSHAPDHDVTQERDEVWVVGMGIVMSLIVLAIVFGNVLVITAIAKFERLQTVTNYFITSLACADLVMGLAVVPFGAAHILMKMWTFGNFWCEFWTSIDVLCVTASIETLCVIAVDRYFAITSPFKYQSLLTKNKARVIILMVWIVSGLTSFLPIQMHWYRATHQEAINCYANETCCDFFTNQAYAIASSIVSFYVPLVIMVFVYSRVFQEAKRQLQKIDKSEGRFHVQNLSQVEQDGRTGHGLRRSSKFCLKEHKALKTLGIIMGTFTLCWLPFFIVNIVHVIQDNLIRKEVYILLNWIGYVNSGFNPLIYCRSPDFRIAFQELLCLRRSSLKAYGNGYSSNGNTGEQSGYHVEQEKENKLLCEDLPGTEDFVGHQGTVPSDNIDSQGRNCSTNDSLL
Sequence of KiSS-1 receptor (Homo sapiens) (Q969F8 whole entry, looked up): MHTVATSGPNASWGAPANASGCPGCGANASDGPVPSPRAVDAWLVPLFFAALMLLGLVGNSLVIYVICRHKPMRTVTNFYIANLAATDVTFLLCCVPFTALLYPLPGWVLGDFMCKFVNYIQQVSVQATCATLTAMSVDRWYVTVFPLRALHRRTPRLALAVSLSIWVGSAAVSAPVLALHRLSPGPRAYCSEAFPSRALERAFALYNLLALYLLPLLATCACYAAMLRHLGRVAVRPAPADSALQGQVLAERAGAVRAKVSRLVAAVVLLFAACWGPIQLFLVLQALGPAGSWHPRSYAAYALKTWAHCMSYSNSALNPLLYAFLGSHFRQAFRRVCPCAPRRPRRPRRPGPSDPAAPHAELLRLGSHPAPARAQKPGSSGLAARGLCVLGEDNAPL

For the molecule `COc1cc([C@@H]2c3cc4c(cc3[C@@H](O[C@@H]3O[C@@H]5CO[C@@H](C)O[C@H]5[C@H](O)[C@H]3O)[C@H]3COC(=O)[C@H]23)OCO4)cc(OC)c1O`, the Potency result in assay [1], in assay [2], in assay [3], in assay [4], in assay [5] and in assay [6] was “inactive” each time. For the same molecule, the Potency result in assay [7], in assay [9], in assay [10] and in assay [11] was “inactive” throughout. In addition, the Potency in assay [8] was 1.14 µM (active).

Regarding `CN1[C@@H]2CC(OC(=O)[C@H](CO)c3ccccc3)C[C@H]1[C@@H]1O[C@@H]12` (some centres not stated), the Potency entry in assay [1], in assay [2], in assay [3], in [7], in assay [8] and in assay [12] was “inactive” throughout. In addition, the Potency result in assay [13], in assay [14], in [15], in assay [16], in assay [9] and in [17] was “inactive” each time. Further, the Potency entry in assay [11] is “inactive”.

For `c1ccc2sc(SN(C3CCCCC3)C3CCCCC3)nc2c1`, the Potency result in assay [1], in [2], in assay [3], in [5], in assay [6] and in [7] was “inactive” in each case. Further, the Potency entry in [18], in assay [12], in [13], in assay [14], in assay [15] and in assay [16] was “inactive” in each case. Also, the Potency result in assay [10], in assay [17] and in [11] was “inactive” in each case.

`C1CCC2=NCCCN2CC1`: the Potency entry in assay [1], in assay [2], in [3], in [4], in assay [5] and in assay [6] was “inactive” throughout. The Potency result in [7], in assay [18], in [12], in [13], in [14] and in assay [15] was “inactive” each time. The Potency entry in [9], in [17] and in assay [11] was “inactive” each time.

Regarding `C[C@H]1O[C@@H](O[C@H]2[C@@H](O)C[C@H](O[C@H]3[C@@H](O)C[C@H](O[C@H]4CC[C@@]5(C)[C@H](CC[C@@H]6[C@@H]5C[C@@H](O)[C@]5(C)[C@@H](C7=CC(=O)OC7)CC[C@]65O)C4)O[C@@H]3C)O[C@@H]2C)C[C@H](O)[C@@H]1O`, the Potency result in [1], in assay [2], in assay [3], in [9], in assay [10] and in assay [17] was “inactive” in each case. Besides, the Potency result in [11] was “inactive”. In assay [6], the Potency is 205 nM (active) and 90.3 nM (active).

Consider `Nc1ccc([N+](=O)[O-])cc1O`, for which the Potency result in [1], in [2], in assay [3], in [19], in assay [8] and in assay [18] was “inactive” each time. Moreover, the Potency result in assay [12], in assay [13], in assay [14], in [15] and in assay [16] was “inactive” in each case.

For `CCCCCCCCC(CCCCCC)C(=O)O` (configuration not stated), the Potency entry in assay [1], in assay [2], in assay [3], in assay [4], in assay [5] and in assay [8] was “inactive” each time. Besides, the Potency result in assay [18], in [12], in assay [13], in assay [14], in [15] and in assay [16] was “inactive” each time. Moreover, the Potency entry in [17] and in assay [11] was “inactive” each time.

For `CN1CCC(Nc2ncc3ncnc(Nc4ccc(F)c(Cl)c4)c3n2)CC1`, the Potency entry in [1], in assay [2], in assay [3], in assay [5], in assay [6] and in assay [18] was “inactive” throughout. The Potency entry in assay [12], in assay [14], in assay [9], in [17] and in assay [11] was “inactive” each time. Also, in assay [13], the Potency was 8.18 µM (active).

For the molecule `Cc1nc(-c2ccccn2)ncc1C(=O)Nn1cc(C)c2cc(F)ccc21`, the Potency result in [1], in [2], in [3], in [6], in assay [7] and in assay [18] was “inactive” in each case. Further, the Potency result in assay [12], in [13], in assay [14], in [15], in assay [16] and in [9] was “inactive” in each case. Moreover, the Potency result in [11] is “inactive”.
